Reference: PubChem BioAssay AID504710 (Sanford-Burnham Center for Chemical Genomics, 2011)
A number with no mark means an inactive call. The source made the active and inactive calls.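 Rule for the calls: active = inhibition reaching about 16% in any single replicate (limit read from the data); inactive = the rest.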

biological target: Hexokinase HKDC1 (Homo sapiens) (UniProt Q2TB90); experiment: compounds lowering human HKDC1 activity – biochemical, single concentration, confirmation (AID 504710); conditions: recombinant HKDC1, G6PDH/diaphorase/resazurin fluorescence; at 20 µM; stronger effect = higher value
Sequence (Q2TB90 whole entry, looked up): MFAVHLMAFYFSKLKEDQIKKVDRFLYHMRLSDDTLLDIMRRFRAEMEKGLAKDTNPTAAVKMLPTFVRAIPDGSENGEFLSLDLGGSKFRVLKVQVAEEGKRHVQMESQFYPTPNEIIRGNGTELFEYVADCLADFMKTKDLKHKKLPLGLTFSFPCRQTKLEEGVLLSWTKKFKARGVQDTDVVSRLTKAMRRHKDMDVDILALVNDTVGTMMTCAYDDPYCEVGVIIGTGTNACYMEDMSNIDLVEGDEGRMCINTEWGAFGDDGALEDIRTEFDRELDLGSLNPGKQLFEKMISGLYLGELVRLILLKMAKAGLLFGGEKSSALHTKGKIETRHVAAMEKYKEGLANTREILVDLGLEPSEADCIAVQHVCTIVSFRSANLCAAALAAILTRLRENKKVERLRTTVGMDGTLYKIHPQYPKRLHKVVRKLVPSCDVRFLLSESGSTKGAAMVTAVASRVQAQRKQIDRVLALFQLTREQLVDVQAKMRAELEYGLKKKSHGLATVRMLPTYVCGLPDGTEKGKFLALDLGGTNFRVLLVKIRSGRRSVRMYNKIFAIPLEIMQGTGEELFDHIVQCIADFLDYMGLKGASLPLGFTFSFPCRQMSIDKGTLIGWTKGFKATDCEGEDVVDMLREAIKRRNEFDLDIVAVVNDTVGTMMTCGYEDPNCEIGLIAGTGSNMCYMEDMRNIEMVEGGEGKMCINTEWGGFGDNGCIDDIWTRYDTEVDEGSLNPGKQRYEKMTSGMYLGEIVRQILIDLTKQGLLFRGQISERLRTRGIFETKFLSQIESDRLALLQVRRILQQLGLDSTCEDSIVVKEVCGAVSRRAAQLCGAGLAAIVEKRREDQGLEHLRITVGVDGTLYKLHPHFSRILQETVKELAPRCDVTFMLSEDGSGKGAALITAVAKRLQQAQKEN

SMILES	inhibition
COCC(=O)OC1CCn2c1nc1c2C(=O)C(C)=C(NC(C)=O)C1=O (configuration not stated)	79.4% (active)
CC(OC(=O)c1cc(O)c2ccccc2c1O)C(=O)Nc1ccc(C(N)=O)cc1 (configuration not stated)	28.4% (active)
Oc1ccc(/C=N/Nc2ncc(Br)cn2)c(O)c1	44.6% (active)
COc1cc(/C=C(\C#N)c2nc3ccc(C)cc3[nH]2)cc([N+](=O)[O-])c1O	42.2% (active)
Cc1cc(Oc2ccc(C(C)(C)C)cc2)nc(N2CCOCC2)n1	-37%
CC(NC1=CC(=O)c2cccnc2C1=O)C(O)c1ccccc1 (configuration not stated)	43.3% (active)
CCCCN(CCCC)C(=S)N/N=C/c1c(C)[nH]n(-c2ccccc2)c1=O	-65%
Cc1oc2c(c1C(=O)c1ccccc1)C(=O)C(=O)c1ccccc1-2	51.8% (active)
CCc1ccc(S(=O)(=O)/N=C2\C=C(Nc3ccc(C(=O)O)cc3)C(=O)c3ccccc32)cc1	59.8% (active)
Cc1ccc(C2=NNC(=Nc3ccc(F)cc3)SC2)cc1	-80%
COc1ccc(N2C3=C(CC4=C2CCCC4=O)C(=O)CCC3)cc1	47.1% (active)
NC(=NCc1ccc2c(c1)OCO2)NC(=O)c1ccccc1	16.7% (active)
Cc1ccc(S(=O)(=O)Nc2c(O)ccc3ccccc23)cc1	35.5% (active)
O=c1c2ccccc2nc(/C=C/c2cccnc2)n1CCc1ccccc1	38.8% (active)
O=C1C=C(N2CCCCC2)c2ccccc2C1=O	86.1% (active)
CC(=O)N(C1=C(Cl)C(=O)c2ccccc2C1=O)c1ccc(C(=O)O)cc1	64.4% (active)
O=C(NC1=C(NC2CCS(=O)(=O)C2)C(=O)c2ccccc2C1=O)c1ccccc1 (configuration not stated)	68.9% (active)
COc1ccc(S(=O)(=O)Nc2ccc(O)c3ccccc23)cc1	51.2% (active)
CCOc1ccc2c(c1)C(NC(C)=O)C(=O)N2CCN1CCOCC1 (configuration not stated)	60.9% (active)

SMILES	inhibition
O=C(O)CSc1cc(NS(=O)(=O)c2cccc([N+](=O)[O-])c2)c2ccccc2c1O	47.9% (active)
O=C1C=C(c2c(O)ccc3ccccc23)c2ccccc2C1=O	78.1% (active)
O=C(NC1=CC(=O)c2ccccc2C1=O)c1ccccc1	69.9% (active)
COc1ccc(CN2C(=O)c3cccnc3C2O)cc1 (configuration not stated)	35.8% (active)
Cc1ccc(S(=O)(=O)/N=C2\C=C(Nc3cccc(C(=O)O)c3)C(=O)c3ccccc32)cc1	79.9% (active)
O=C1C(Cl)=C(NCc2cccnc2)C(=O)c2ccccc21	-45.1%
Oc1ccc(/C=N/NC(=S)Nc2cccnc2)c(O)c1	14.6% (active)
CC(=O)N1CCN(C2c3cccc4cccc(c34)C2NS(=O)(=O)c2ccccc2)CC1 (configuration not stated)	-45.3%
CC(=O)C1=C(c2ccccc2)N(C(C)=O)n2c(C)nnc2S1	-125%
O=C(COC(=O)c1n[nH]c2ccccc12)c1cccc(Br)c1	-30.5%
S=C(NCc1ccccn1)NN=Cc1ccccn1	-45.4%
CC(=O)NC1C(=O)N(CCN2CCOCC2)c2ccc(Cl)cc21 (configuration not stated)	60.6% (active)
O=S(=O)(NC1c2cccc3cccc(c23)C1N1CCN(CCO)CC1)c1ccccc1 (configuration not stated)	-118%
COc1cc(N=c2ssnc2Cl)cc(OC)c1OC	-45.9%
CC(=O)Oc1cccc2c1C(=O)C1CC=CC(OC(C)=O)C1C2=O (configuration not stated)	-65.8%
O=C(C1=C(c2ccccc2)C(=O)c2ccccc2C1=O)c1ccccc1	52% (active)
CC[n+]1c(/C=C2\Sc3ccccc3N2C)ccc2cccc(C)c21	-37.8%
CCc1ccc(S(=O)(=O)/N=C2\C=C(Nc3cccc(C(=O)O)c3)C(=O)c3ccccc32)cc1	64.8% (active)
